Most compounds without a hit are left out; they make up all but 3.1% or so of the library.
Wnt bcat act: activates Wnt/beta-catenin signaling in a reporter cell assay | AID 743398 | activator, plate reader | hit rate 1.2% among 300,000 | activation, % at 9.35 µM; in the data active = activation above about 30%, passing the limit was not always enough; inconclusive = no clear call, values can overlap the other calls;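 also: 0% = neutral control wells and 100% = positive control wells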
esBAF inh: blocks esBAF chromatin remodeling in mouse ES cells; Bmi1-luciferase knock-in reporter, 24 h; 100% = twice the neutral-well signal; reporter increase, % at 12.5 µM; hit rate 2% among 350,000; AID 602393; in the data active = activation above about 40%; inconclusive = no clear call, values can overlap the other calls;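 also: 0% = median of the plate's neutral control wells and 100% = double that signal; a rise in the Bmi1 reporter signal indicates esBAF inhibition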
Rtt109 HAT inh: inhibitors of Candida albicans Rtt109/Vps75 histone acetyltransferase; hit rate 0.16% among 330,000; purified Rtt109/Vps75, ThioGlo CoA-SH fluorescence, 4 h; inhibition, % at 34.9 µM; Q5AAJ8;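 active = inhibition of at least 50% in every replicate; inconclusive = best replicate reaches 50% inhibition but some replicates fall short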
Target sequence (Q5AAJ8 whole entry, looked up): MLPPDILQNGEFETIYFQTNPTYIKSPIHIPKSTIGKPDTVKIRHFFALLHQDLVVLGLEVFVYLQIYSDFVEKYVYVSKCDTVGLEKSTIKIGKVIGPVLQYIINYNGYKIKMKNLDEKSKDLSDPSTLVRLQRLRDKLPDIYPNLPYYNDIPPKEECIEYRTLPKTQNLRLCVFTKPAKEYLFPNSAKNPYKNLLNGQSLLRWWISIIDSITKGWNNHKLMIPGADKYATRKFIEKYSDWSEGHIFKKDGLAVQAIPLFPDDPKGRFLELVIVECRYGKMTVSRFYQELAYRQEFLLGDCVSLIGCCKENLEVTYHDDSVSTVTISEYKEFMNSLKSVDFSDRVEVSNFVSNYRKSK
MITF TRPM1 HTS: activators of MITF-driven TRPM1 promoter activity in SK-MEL-5 cells. SK-MEL-5 TRPM1-promoter luciferase, 24 h; % of positive control, neutral wells = 0. activation, % at 12.5 µM. hit rate 0.75% among 300,000;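 active = mean activation of at least 80% with every replicate also reaching 80%; inconclusive = mean reaches 80% but some replicate falls short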;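 also: 0% = neutral control wells and 100% = parthenolide positive control wells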
Statin myotox sup: suppression of simvastatin myotoxicity; C2C12 myotubes + simvastatin, ATP luminescence, 48 h; scaled: DMSO 0, geranylgeraniol control 100; rescue of ATP level, % at 7.49 µM; AID 602340; hit rate 0.78% among 330,000;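 active = mean ATP rescue above about 67%, or every replicate alone reaching that limit, limit read from the data, passing the limit was not always enough; inconclusive = no clear call, values can overlap the other calls; inactive = mean under the limit and some replicate under it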;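 also: myotubes were challenged with 10 µM simvastatin during compound exposure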
Active calls of the source: *; ? = inconclusive; . = no result shown.

SMILES	Wnt bcat act	esBAF inh	Rtt109 HAT inh	MITF TRPM1 HTS	Statin myotox sup
COc1ccc(N2C(=O)CSC2c2ccc(F)c(F)c2)cc1 (stereo not given)	0	-7	-5	-7	9
N/C(=N\OC(=O)c1cccs1)c1cccnc1	11	?	-10	48	1
CCCNC(=O)C[C@@H]1CC[C@@H]2[C@H](COC[C@H](O)CN2C(=O)Nc2ccc3c(c2)OCO3)O1	.	31	.	.	15
Cc1ccc(-c2cnn(-c3cccc(C(F)(F)F)c3)c2N)cc1	.	87*	-2	.	-9
COC(=O)C1=C(C)N(c2ccc(C)cc2)/C(=C/c2cccs2)C1=O	1	-7	5	.	4
C[C@H](CO)N1C[C@H](C)[C@H](CN(C)C(=O)C2CC2)Oc2cc(-c3ccccc3F)ccc2S1(=O)=O	.	-8	.	.	-10
Cc1ccc(S(=O)(=O)N[C@@H]2CC[C@@H](CCNC(=O)c3ccc4c(c3)OCO4)O[C@H]2CO)cc1	.	-5	.	.	-4
CNc1cncc(-c2ccoc2)n1	0	1	.	.	2
CNC(=O)C[C@H]1CC[C@@H]2[C@H](COc3ccc(NC(=O)NCc4ccccc4)cc3C(=O)N2C)O1	.	1	.	.	0
COc1ccc(NC(=S)NCc2ccc(F)cc2)cc1	3	42*	6	-7	0
COC(=O)c1cc(NC(=O)c2ccc(C)cc2)c(=O)oc1C	2	45*	-6	9	-2
CC1(C)CC(=O)C2=C(C1)Nc1ccccc1NC2c1ccc2c(c1)OCO2 (stereo not given)	44*	18	-20	.	2
CCOC(=O)c1ccc2c(c1)nc(-c1ccccn1)n2CC	26	73*	-11	64	-4
C[C@H]1CN([C@@H](C)CO)S(=O)(=O)c2ccc(-c3ccc(F)cc3)cc2O[C@@H]1CN(C)C(=O)C1CC1	.	2	.	.	20
Cc1ccc(C(=O)N2CCc3ccccc32)cc1	12	51*	3	30	7
COc1cc(OC)c(C(=O)Nc2cccnc2)cc1OC	0	-8	-3	10	-7
OCCCCNCc1ccc(OCc2ccc(Cl)cc2Cl)cc1	.	1	13	6	10
O=C(Nc1ccccc1O)c1csc2c1CCCC2	38*	.	3	49	.
COc1ccc(NC(=S)NCC2CCCO2)c(OC)c1 (stereo not given)	6	-4	-2	7	91*
CCOC(=O)C1CCN(C(=O)c2cc3cc(C)ccc3[nH]2)CC1	34*	19	-2	.	12
C[C@@H]1CN([C@@H](C)CO)C(=O)Cc2cc(NC(=O)Nc3ccc(C(F)(F)F)cc3)ccc2O[C@@H]1CN(C)S(=O)(=O)c1cn(C)cn1	.	0	.	.	-117
COc1c(O)cc2oc(-c3ccc(O)cc3)cc(=O)c2c1O	39*	0	6	41	0
COc1ccc(OC)c(S(=O)(=O)N/N=C\c2ccc3c(c2)OCO3)c1	11	47*	2	43	10
CCN(CC)c1ccc(NC(=O)c2cnn(CC)c2)cc1	.	54*	-5	14	-16
Cc1cc(C(=O)NCCc2ccccc2)ccc1[N+](=O)[O-]	17	25	0	92*	-7
SMILES	Wnt bcat act	esBAF inh	Rtt109 HAT inh	MITF TRPM1 HTS	Statin myotox sup
COc1ccc(-c2ccc3c(c2)O[C@@H](CN(C)C)[C@@H](C)CN([C@@H](C)CO)S3(=O)=O)cc1	.	0	.	.	1
OC(c1ccc(F)cc1)c1nc(-c2cnc3ccccc3c2)cs1 (stereo not given)	23	48*	.	.	8
CSc1ccccc1NS(=O)(=O)c1ccc2c(c1)OCCO2	-3	-5	-5	-8	92*
O=C1Nc2ccccc2N=C(c2ccccc2)C1Br (stereo not given)	2	.	2	-4	.
C[C@@H]1CN([C@@H](C)CO)C(=O)c2cc(NC(=O)Cc3ccccc3)ccc2O[C@@H](C)CCCCO[C@@H]1CN(C)Cc1ccc2c(c1)OCO2	.	-3	.	.	.
CC(C)NC(=O)N[C@H]1CC[C@@H](CCNC(=O)C2CCCC2)O[C@H]1CO	.	0	.	.	-1
O=C(C[C@H]1C[C@@H]2c3cc(NC(=O)Nc4ccc(C(F)(F)F)cc4)ccc3O[C@@H]2[C@@H](CO)O1)NCc1ccc2c(c1)OCO2	.	-10	.	.	7
CNc1cc(Cl)nc(SC)n1	-1	.	-15	-1	.
Cc1nn(C(=O)c2cccs2)c(N)c1-c1ccccc1	47*	85*	-2	90*	5
COC(=O)c1ccc2nc(-c3ccc(Cl)cc3)c(Cc3ccc(OC)cc3C)n2c1	-3	.	.	.	.
COc1ccc(N2CCN(C(CNC(=O)c3ccc4c(c3)OCO4)c3cccnc3)CC2)cc1 (stereo not given)	.	-1	6	-6	22
Cn1c(=O)c2c(ncn2CC(=O)OCC(=O)NCc2ccc(Cl)cc2)n(C)c1=O	0	.	-4	-3	.
COc1ccc(CN(C)C[C@@H]2OCCCC[C@H](C)Oc3ccc(NS(=O)(=O)c4ccc(C)cc4)cc3C(=O)N([C@H](C)CO)C[C@@H]2C)cc1	.	-2	.	.	.
COCC(=O)N(C)C[C@@H]1Oc2ncc(Br)cc2C(=O)N([C@H](C)CO)C[C@@H]1C	.	1	.	.	12
FC(F)(F)c1ccccc1Cc1c(-c2cccc(Cl)c2)nc2ccc(Br)cn12	7	42*	.	.	4
COC(=O)c1sccc1-c1ccc(C(=O)Nc2ccccc2)o1	.	74*	3	76	4
COc1ccccc1CNC(=O)C[C@H]1CC[C@@H]2[C@H](COC[C@@H](O)CN2Cc2ccc3c(c2)OCO3)O1	.	2	.	.	8
Cc1ccc(Sc2nc(-c3ccccc3)ccc2C#N)cc1	.	-9	.	.	-37
O=C1c2ccccc2C(=O)N1OCc1ccc(Cl)cc1	.	1	-12	-2	68*
CCC1(C)N=C(c2ccc3c(c2)OCO3)CC(c2ccccc2O)N1 (stereo not given)	14	46*	11	40	6
CN(C)c1ccc(C(=O)c2ccc(O)cc2O)cc1	14	55*	7	47	.
Clc1ccc(/C=N/Nc2ncnc3ccccc23)cc1Cl	?	74*	.	.	.
COc1nc(-c2ccccc2)ccc1-c1noc(C)n1	50*	31	10	.	-3
Cn1c(=O)c2c(ncn2CC(=O)OCC(=O)NCc2ccccc2Cl)n(C)c1=O	36*	.	-4	1	.
Cc1ccc(S(=O)(=O)N(C)C[C@@H]2Oc3c(NC(=O)c4ccncc4)cccc3C(=O)N([C@H](C)CO)C[C@@H]2C)cc1	.	-2	.	.	-22
O=[N+]([O-])c1cccnc1Oc1ccc(C2SCCS2)cc1	51*	.	22	103*	.

Screening data (PubChem BioAssay)
